Measurements from PubChem BioAssay AID1159580 (chemical genetic matrix, 2015).
Among all 5,500 compounds or so, about 2,000 (36%) were called active. Inconclusive results (about 18%) are left out. Cut-off read from the data, not from the text of the source: active = normalized growth mostly below about 0.91 (no sharp cut-off); inconclusive = no clear call, values can overlap the other calls; inactive = mostly above about 0.92. This is one part of the list.

Experiment: chemical genetic growth profiling, strain panel (AID 1159580);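 note: tested at 20 µM; growth read once vehicle control cultures reached saturation at 30 °C; 1 = growth at the plate median or of vehicle wells; lower values mean less growth of the strain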
Conditions: growth OD
[1] = S. cerevisiae deletion strains, locus YAL013W, strain DEP1, hits give low values
[2] = S. cerevisiae deletion strains, locus YBR229C, strain ROT2, hits give low values
[3] = S. cerevisiae deletion strains, locus YCL061C, strain MRC1, hits give low values
[4] = S. cerevisiae deletion strains, locus YDL101C, strain DUN1, hits give low values
[5] = S. cerevisiae deletion strains, locus YDR150W, strain NUM1, hits give low values
[6] = S. cerevisiae deletion strains, locus YEL061C, strain CIN8, hits give low values
[7] = S. cerevisiae deletion strains, locus YGR078C, strain PAC10, hits give low values
[8] = S. cerevisiae deletion strains, locus YHR030C, strain SLT2, hits give low values
[9] = S. cerevisiae deletion strains, locus YHR087W, strain rtc3, hits give low values
[10] = S. cerevisiae deletion strains, locus YJL187C, strain SWE1, hits give low values
[11] = S. cerevisiae deletion strains, locus YJR043C, strain POL32, hits give low values
[12] = S. cerevisiae deletion strains, locus YJR075W, strain HOC1, hits give low values
[13] = S. cerevisiae deletion strains, locus YKL190W, strain CNB1, hits give low values
[14] = S. cerevisiae deletion strains, locus YLR039C, strain RIC1, hits give low values
[15] = S. cerevisiae deletion strains, locus YLR058C, strain SHM2 (second series), hits give low values
[16] = S. cerevisiae deletion strains, locus YLR085C, strain ARP6, hits give low values
[17] = S. cerevisiae deletion strains, locus YLR262C, strain YPT6, hits give low values
[18] = S. cerevisiae deletion strains, locus YML094W, strain GIM5, hits give low values
[19] = S. cerevisiae deletion strains, locus YMR219W, strain ESC1, hits give low values
[20] = S. cerevisiae deletion strains, locus YMR263W, strain SAP30, hits give low values
[21] = S. cerevisiae deletion strains, locus YNL153C, strain GIM3, hits give low values
[22] = S. cerevisiae deletion strains, locus YNL298W, strain CLA4 (second series), hits give low values
[23] = S. cerevisiae deletion strains, locus YNL322C, strain KRE1, hits give low values
[24] = S. cerevisiae deletion strains, locus YNR030W, strain Alg12, hits give low values
[25] = S. cerevisiae deletion strains, locus YOL006C, strain TOP1, hits give low values
[26] = S. cerevisiae deletion strains, locus YPL055C, strain LGE1, hits give low values
[27] = S. cerevisiae deletion strains, locus YPL241C, strain CIN2, hits give low values
[28] = S. cerevisiae deletion strains, locus YPR135W, strain CTF4, hits give low values
[29] = S. cerevisiae strains, strain wild type, hits give low values

Measured: normalized growth

COC(=O)Cc1cc(OC)c(OC)cc1[N+](=O)[O-]
active: [9] 1.1 [resistant]
inactive: [1] 1.01 | [2] 0.998 | [3] 1.02 | [4] 1.01 | [5] 1.01 | [6] 0.953 | [7] 1.03 | [8] 1.07 | [10] 0.983 | [11] 1 | [12] 0.997 | [13] 0.978 | [14] 1.16 | [15] 0.991 | [16] 0.982 | [17] 1.15 | [18] 0.997 | [19] 1 | [20] 1 | [21] 1.01 | [22] 0.977 | [23] 1.01 | [24] 0.985 | [25] 0.977 | [26] 0.974 | [27] 1.01 | [28] 1.03 | [29] 0.972

COc1ccc([N+](=O)[O-])c(OC)c1C(N)=O
inactive: [1] 1.02 | [2] 1.03 | [3] 1.06 | [4] 1.06 | [5] 1.04 | [6] 0.995 | [7] 1.04 | [8] 1.11 | [9] 0.964 | [10] 1.02 | [11] 1.06 | [12] 1.02 | [14] 1.03 | [15] 0.997 | [16] 1.03 | [17] 0.989 | [18] 0.98 | [19] 1.02 | [20] 1.02 | [21] 1.04 | [22] 1.02 | [23] 1.01 | [24] 1.03 | [26] 1.01 | [27] 1.02 | [28] 1.12

COc1cc([N+](=O)[O-])c(OC)cc1SCC(=O)NNC(=O)c1cc(OC)c(OC)c(OC)c1
inactive: [1] 0.982 | [2] 1.01 | [3] 0.981 | [4] 0.968 | S. cerevisiae deletion strains, locus YDL134C, strain PPH21, hits give low values 0.991 | [5] 0.942 | [6] 0.941 | [7] 0.978 | S. cerevisiae deletion strains, locus YGR229C, strain SMI1, hits give low values 1.01 | [8] 0.963 | [9] 1.03 | [10] 1.01 | [11] 0.983 | [12] 1.01 | [13] 0.999 | [14] 0.974 | [15] 0.999 | [16] 0.946 | [17] 1.04 | [18] 1.01 | [19] 1.01 | [20] 0.987 | [21] 0.988 | [22] 0.937 | [23] 0.98 | [24] 0.999 | [25] 0.931 | [26] 1.01 | [27] 0.939 | [28] 0.904 | [29] 1.02
